# Experimental data from PubChem BioAssay (NCI).
# Several values for one entry are separate records, joined by “and”; a condition that tells them apart may be missing. Equal values may be shown once. This is part of a sample that, as a whole, favours compounds with a hit. Of some 83,000 tested, about 20% had one in any assay.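 Treatment: one concentration, 48 hours, 96-well format. Scoring: percent growth, with anything below 10 considered active.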 Values without a mark were called inactive. Activity calls are given as the source filed them.
# Tested on: SK-MEL-5 melanoma
# Test: NCI-60 one-dose screen, 48 h (100 = growth as untreated, 0 = no growth, -100 = all killed)
# Conditions: 10 µM
# Method: Growth inhibition of the SK-MEL-5 human tumor cell line is measured as a screen for anti-cancer activity. Cells are grown in 96 well plates and exposed to the test compound for 48 hours. Compounds are tested at a single concentration, which is 10^-5 M for most compounds. The reported endpoint is percent growth (GI% or GIPRCNT), where numbers from 0 - 100% represent growth inhibition, and numbers from -100% - 0 represent cell death. For example, a value of 40 represents 60% growth inhibition. A value of 0 means no net growth occurred over the course of the experiment. A value of -40 indicates 40% of cells at the beginning of the experiment died by the end of the experiment. A value of -100 means all cells are dead at the end of the experiment.
# NCI-60 Human Tumor Cell Lines Screen was performed using the standard one-dose NCI protocol, which is described in more detail at https://dtp.cancer.gov/discovery_development/nci-60/default.htm.
# Compounds with GIPRCNT values below 10 were considered active. Activity score was based on GIPRCNT using the following formula: […]
# Score is 0 for GIPRCNT values of 100 or above, 50 for GIPRCNT values of 0, and 100 for GIPRCNT values of -100.
row,Structure (SMILES),growth
1,O=C(O)CCCc1ccc(N(CCCl)CCCl)cc1,93% and 88.4%

# Same assay, conditions: 10 µM unless noted
row,Structure (SMILES),growth
1,CC1=CC(=Nc2ccc(N(CCCl)CCCl)cc2)C=C(C)C1=O,22.8%
2,CC[C@H](C)[C@H](NC(=O)C12CC(NC)(C1)C2)C(=O)N(C)[C@H](C[C@@H](OC(C)=O)c1nc(C(=O)N[C@@H](Cc2ccccc2)C[C@H](C)C(=O)OC)cs1)C(C)C,-31.7% (active)
3,CCCCOCCOP(=O)(OCCOCCCC)OCCOCCCC,99.1%
4,COCC1OC2OC3C(COC)OC(OC4C(COC)OC(OC5C(COC)OC(OC6C(COC)OC(OC7C(COC)OC(OC8C(COC)OC(OC1C(O)C2O)C(O)C8O)C(O)C7O)C(O)C6O)C(O)C5O)C(O)C4O)C(O)C3O (stereo not given) (tested in a mixture with another compound),103%
5,N#CC(C#N)=Cc1cccc(F)c1,101%
6,Cc1cc(Br)c([N+](=O)[O-])cc1[N+](=O)[O-],100%
7,Nc1c(Cl)c(Cl)nc(C(=O)O)c1Cl,108%
8,C[Se]/C=C1/C(=O)N(c2c(Cl)cccc2Cl)c2ccccc21,38.9%
9,CCOC(=O)c1cncn1C(C)c1ccccc1 (stereo not given),102%
10,C=CC1CN2CCC1CC2C(O)c1ccnc2ccccc12 (stereo not given),104%
11,c1ccc2c(c1)O[As](O[As]1Oc3ccccc3O1)O2,20.7%
12,CCC(=O)C(CC(C)N1CCCCCC1)(c1ccccc1)c1ccccc1 (stereo not given),98.2%
13,C[C@]12CCC(=O)C[C@@H]1CC[C@@H]1[C@@H]2CC[C@]2(C)[C@@H](OC(=O)N(CCCl)N=O)CC[C@@H]12,22.8%
14,CC(Oc1ccc(-c2ccccc2)cc1)C(=O)O (stereo not given),97%
15,C=CC[PH+](c1ccccc1)c1ccccc1.C=CC[PH+](c1ccccc1)c1ccccc1.[Pt+2].[S-]c1nc2ccccc2[nH]1.[S-]c1nc2ccccc2[nH]1,-94.9% (active)
16,CNC(=O)O/N=C(\SC)C(=O)N(C)C,109%
17,CC1=C2[C@H]3OC(=O)[C@@H](C)[C@@H]3CC[C@@]2(C)C=CC1=O,112%
18,CC1(C)N=C(N)N=C(N)N1c1ccc(CCC(=O)Nc2ccc(S(=O)(=O)F)cc2)cc1,34.8%
19,COc1cc(-c2ccc(N)c(OC)c2)ccc1N,105%

row,Structure (SMILES),growth
1,O=[P+](O)c1cccnc1,102%
2,Cn1cc(-c2csc(-c3cn(CCCCN4CCOCC4)c4ccc(F)cc34)n2)c2cccnc21,48.1%
3,N#CC(NC(=O)CCl)=C(Cl)Cl,25.4%
4,O=[N+]([O-])c1cc(Cl)c(Cl)c([N+](=O)[O-])c1Cl,79.1%
5,O=c1c2ccccc2nc(-c2ccccc2Cl)n1-c1nnc(C(F)(F)F)s1,9.47% (active)
6,S=P(SP(=S)(c1ccccc1)c1ccccc1)(c1ccccc1)c1ccccc1,99.9%
7,NC(=O)c1c(Br)c(Br)c(Br)c(Br)c1C(=O)O (tested in a mixture with another compound),95.2% and 101%
8,CCCCCCCCCCCCCCCC[n+]1ccccc1,-100% (active) and -94.8% (active)
9,COc1ccc(CN)cc1OC,115%
10,COc1ccc2c(c1)c(-c1nc(-c3c[nH]c4ncccc34)cs1)cn2CCCCN1CCOCC1,26%
11,C[C@]12CCc3sc(Nc4ccc(OC(F)(F)F)cc4)nc3C1=CC[C@@H]1[C@@H]2CC[C@]2(C)C(=O)CC[C@@H]12,95.9%
12,Cc1c2ccncc2c(C)c2c1[nH]c1ccccc12,-97.7% (active)
13,ClCc1ccc(Cl)c(Cl)c1,92.2%
14,CN(C)c1ccc(C=C2C(=O)NC(=O)NC2=O)cc1,94.4%
15,Cc1ccccc1-n1c(/C=C\c2ccccn2)nc2ccccc2c1=O,73.7%
16,CC[PH+](CC)CC.O=COC1OC([S-])C(OC=O)C(OC=O)C1OC=O.[Au+] (stereo not given),-96.7% (active)
17,CC(C)c1cccc(C(C)C)c1O,110%
18,COc1ccc(N(CC(=O)NCCC[Te]c2ccccc2)C(=O)c2ccccc2)cc1,55.2%
19,COc1ccc(N)cc1OC,107%

# Same assay, conditions: 75 µM
row,Structure (SMILES),growth
1,O=C(O)CCCc1ccc(N(CCCl)CCCl)cc1,38.6%
